{"source": "PubChem BioAssay (NCI)", "note": "This is part of a sample that, as a whole, favours compounds with a hit. Of some 83,000 tested, about 20% had one in any assay.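 Results are percent growth after 48 hours of single-concentration exposure. 100 means growth as in untreated cells, lower positive values show inhibition; negative values down to -100 show cell death.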 Calls of active or inactive are those of the source. How the source made its calls: active means growth percent below 10; inactive means the rest.", "data": [{"tested_on": "NCI-H226 lung", "assay": "NCI-60 one-dose screen, 48 h (100 = growth as untreated, 0 = no growth, -100 = all killed)", "conditions": "10 µM", "values": [{"smiles": "O=C(O)/C=C/c1ccc2c(c1)CCC2", "growth": "105% (inactive)"}, {"smiles": "COC(=O)Nc1nc2ccc(C(=O)c3cccs3)cc2[nH]1", "growth": "0.146% (active)"}, {"smiles": "C[N+](C)=c1ccc2nc3c(cc(Nc4ccccc4)c4ccccc43)oc-2c1", "growth": "44.4% (inactive)"}, {"smiles": "O=C(O)c1ccnc(Br)c1", "growth": "92.6% (inactive)"}, {"smiles": "Cc1ccccc1N=C(c1ccccc1)C1C(=O)c2ccccc2C1=O", "growth": "90.4% (inactive)"}, {"smiles": "C=CCc1cc(C(C)=O)cc(OC)c1O", "growth": "109% (inactive)"}, {"smiles": "CC(=O)OC(C(=O)O)c1ccccc1", "note": "(stereo not given)", "growth": "110% (inactive)"}, {"smiles": "Cc1cc(Cc2cc(C)c(N)cc2N)c(N)cc1N", "growth": "81.7% (inactive)"}, {"smiles": "Clc1ccc(-c2nnc(-c3cccc4ccccc34)o2)cc1", "growth": "87.6% (inactive)"}, {"smiles": "O=S(=O)(O)c1cc(O)c2c(N=Cc3ccccc3O)c(S(=O)(=O)O)ccc2c1", "growth": "101% (inactive)"}, {"smiles": "COCCCC/C(=N\\OCCN)c1ccc(C(F)(F)F)cc1", "growth": "101% (inactive)"}, {"smiles": "COC(=O)Nc1cccc(Cl)c1OC", "growth": "96.5% (inactive)"}, {"smiles": "Cc1ccc(C(=O)NC2c3ccccc3Oc3ccccc32)cc1", "growth": "79% (inactive)"}, {"smiles": "CC(=O)NC(N)=S", "growth": "103% (inactive)"}]}, {"tested_on": "NCI-H322M lung", "assay": "NCI-60 one-dose screen, 48 h (100 = growth as untreated, 0 = no growth, -100 = all killed)", "conditions": "10 µM", "values": [{"smiles": "CN(C)c1nc2c([nH]1)c(=O)n(C)c(=O)n2C", "growth": "105% (inactive)"}, {"smiles": "NC(=S)N/N=C/c1ccc(N)cc1", "growth": "99.4% (inactive)"}, {"smiles": "N#Cc1ccc(OC(=O)Nc2ccc(Cl)c(Cl)c2)cc1", "growth": "89.4% (inactive)"}, {"smiles": "Cc1cc(=O)n(-c2ccc(F)cc2)[nH]1", "growth": "95.6% (inactive)"}, {"smiles": "c1ccc2c(c1)Sc1ccccc1S2", "growth": "92.5% (inactive)"}, {"smiles": "CCOC(=O)c1cc2cccc(OC)c2oc1=O", "growth": "107% (inactive)"}, {"smiles": "CSC(=N\\N=C\\c1ccc(N(C)C)cc1)/N=C/N(C)C", "growth": "102% (inactive)"}, {"smiles": "O=C(O)CCC(NC(=O)OCc1ccccc1)C(=O)O", "note": "(stereo not given)", "growth": "98.6% (inactive)"}, {"smiles": "COc1cccc(/C=N/NC(=S)NC2CC3CCC2C3)c1O", "note": "(stereo not given)", "growth": "62.2% (inactive)"}, {"smiles": "CC(C)(O)C#CC#CC(C)(C)O", "growth": "102% (inactive)"}, {"smiles": "O=C(O)c1ccnc(Br)c1", "growth": "106% (inactive)"}, {"smiles": "O=c1[nH]nc(SC2CCCCC2)c(=O)[nH]1", "growth": "96.8% (inactive)"}, {"smiles": "Clc1ccc(-c2nnc(-c3cccc4ccccc34)o2)cc1", "growth": "112% (inactive)"}, {"smiles": "O=S(=O)(O)c1cc(O)c2c(N=Cc3ccccc3O)c(S(=O)(=O)O)ccc2c1", "growth": "93.7% (inactive)"}, {"smiles": "COC(=O)Nc1cccc(Cl)c1OC", "growth": "107% (inactive)"}, {"smiles": "O=C(O)CNC(=O)c1ccccc1", "growth": "104% (inactive)"}]}]}
